PMK inhibit: S. pneumoniae PMK inhibitors, primary screen, biochemical, mevalonate pathway, pilot trial included. inhibition, % at 10 µM. purified PMK, PK/LDH-coupled NADH absorbance 340 nm. 0.49% of 65,000 active. phosphomevalonate kinase (Streptococcus pneumoniae D39);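 active means top-ranked compounds by inhibition in the single 10 µM screen, taking a fixed number of the strongest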
A340 absorber: compound light absorbance at 340 nm, profiling panel, artefact control, biochemical, MLSMR library, data from PS, PMK, MK assays; compound absorbance at 340 nm, fold over control; fold change at 10 µM; 65,000 tested, under 10 active; AID 708, 2007;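 active means at 10 µM dose, initial 340 nm absorbance at least 2 fold that of control wells; inactive means change under 2 fold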;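 further: initial absorbance extrapolated from kinetic A340 decline of NADH oxidation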
Spn MK inh: S. pneumoniae MK inhibitors, primary screen, biochemical, PK/LDH-coupled NADH absorbance. purified MK, PK/LDH-coupled NADH absorbance 340 nm. AID 555, 2006. 0.48% of 65,000 active. inhibition, % at 10 µM;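 active means ranked among the strongest by inhibition in the single 10 µM screen, a fixed top-ranked set picked for dose follow-up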
Spn DPM-DC inh: S. pneumoniae DPM-DC inhibitors, primary screen, biochemical, PK/LDH-coupled NADH fluorescence; calls only at 10 µM; diphosphomevalonate decarboxylase (Streptococcus pneumoniae D39); purified DPM-DC; AID 556, 2006; 0.49% of 65,000 active;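 active means the 320 compounds with the highest percent inhibition in the single-dose primary screen, excluding strongly autofluorescent ones, cut at about 32% in these data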;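 further: kinetic rate of NADH fluorescence loss reporting ADP formed by the decarboxylase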
Autofluor 339: intrinsic fluorescence of library compounds, ex339/em460 – biochemical, MLSMR library, data from DPM-DC assay, artefact control, profiling panel; compound autofluorescence, ex339/em460 nm, NADH buffer; stronger effect = higher value; 1 = no-compound wells, NADH background; 5.5% of 65,000 active; fluorescence fold increase at 10 µM; AID 709, 2007;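 active means at 10 µM, mean starting fluorescence two-fold or more over control wells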;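 further: signal is the first read of a kinetic run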
NADH enzymes: inhibitors of PK/LDH coupling enzymes, profiling panel, artefact control, biochemical, MLSMR library; IC50, µM (top dose mostly 10 µM); coupled PK/LDH NADH assays, four targets; AID 774, 2007; 0.02% of 65,000 active;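 active means single-dose screening hits from any of four coupled enzyme assays that gave an IC50 when retested across doses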;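 further: the DPM-DC format reads NADH fluorescence rather than 340 nm absorbance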
Numbers stand for hits; n = inactive; x = not tested or not shown; + = active, no number. Compounds with a hit are over-represented: about 6.3% of the library has one in this group of screens.

SMILES | PMK inhibit | A340 absorber | Spn MK inh | Spn DPM-DC inh | Autofluor 339 | NADH enzymes
O=C1c2ccccc2NC(c2cnc3ccccc3n2)N1O (configuration not stated) | n | n | n | n | n | n
Cc1ccc2[nH]c(=O)c(CN(Cc3ccc4c(c3)OCO4)Cc3nnnn3Cc3ccco3)cc2c1 | n | n | n | n | n | n
CC(NC(=O)CSc1nc2ccccc2c(=O)n1CCCO)c1ccccc1 (configuration not stated) | n | n | n | n | n | n
O=C(NCc1ccccn1)c1coc(=O)c(Br)c1 | n | n | n | x | 2.37 | n
CC1CCN(C(=O)CSc2nc(N)c3c4c(sc3n2)CN(C)CC4)CC1 | n | n | n | x | 2.1 | n
Cc1ccc(-c2cc(C(F)F)n3ncc(C(=O)NCc4ccco4)c3n2)cc1 | n | n | n | x | 2.3 | n
COc1ccc(NC(=O)C23CCC(C2)C(C)(C)C3=O)cc1 (configuration not stated) | n | n | n | n | n | n
Cc1ccc2[nH]c3c(NCc4ccco4)ncnc3c2c1 | n | n | n | x | 3.8 | n
COc1cc(S(=O)(=O)N2CCCC3(CCCCC3)C2)ccc1-n1cnnn1 | n | n | n | n | 2.8 | n
O=C(Nc1cccc2c1C(=O)NC2=O)c1ccc(S(=O)(=O)N2CCCC2)cc1 | n | n | n | n | 2.34 | n
CC(=O)Nc1ccc(S(=O)(=O)N2CCN(c3nc(NC4CCCC4)c4ccccc4n3)CC2)cc1 | n | n | n | x | 2.2 | n
CS(=O)(=O)N1CCCC(C(=O)NCc2ccc(F)cc2Cl)C1 (configuration not stated) | n | n | n | n | n | n
CNC(=O)c1cc2c(=O)n3cccc(C)c3nc2n(C(C)C)c1=N | n | n | n | x | 3.83 | n
CC(Nc1nc(N2CCN(S(C)(=O)=O)CC2)nc2ccccc12)c1ccccc1 (configuration not stated) | n | n | n | x | 2.1 | n
O=C(NCCCN1CCOCC1)c1c(O)c2ccccc2[nH]c1=O | n | n | n | n | n | n
CC1(C)Cc2nc3sc4c(N(CCO)CCO)ncnc4c3cc2CO1 | n | n | n | x | 2.32 | n
Cc1ccc2nc3c(cc(C(=O)NCc4cccnc4)c(=N)n3C(C)C)c(=O)n2c1 | n | n | n | x | 5.04 | n
Cc1nnc2ccc(Oc3ccc(-c4ccccc4)cc3)nn12 | n | n | n | n | n | n
Nc1c(C(=O)NCCN2CCOCC2)c2nc3ccccc3nc2n1CCc1ccccc1 | n | n | n | x | 3.9 | n
Cc1c(C)c2ccc(OCc3ccc(C(=O)O)o3)c(C)c2oc1=O | n | n | n | x | 3.89 | n
Cc1ccccc1-c1coc2cc(O)ccc2c1=O | n | n | n | x | 3.85 | n
N#Cc1nc(-c2cccs2)oc1NCc1ccc2c(c1)OCO2 | n | n | n | x | 2.39 | n
Nc1ccc2oc(CCc3ccccc3)nc2c1 | n | n | n | n | n | n
COc1ccc2nc(CC(C)(C)CC(=O)O)c[n+]([O-])c2c1 | n | n | n | x | 2.9 | n
Cc1cc(N2CCOCC2)nc2ccc(NC(=O)CCC(=O)N3CCCCC3)cc12 | n | n | n | x | 4.7 | n
SMILES | PMK inhibit | A340 absorber | Spn MK inh | Spn DPM-DC inh | Autofluor 339 | NADH enzymes
O=C(CN1C(=O)C2C3C=CC(C3)C2C1=O)NCc1ccc2c(c1)OCO2 (configuration not stated) | n | n | n | n | n | n
CCN(CC)C(=O)C1CCCN(Cc2ccc(N(C)C)cc2)C1 (configuration not stated) | n | n | 50 | n | n | n
Cc1ccc2c(c1)c1c3n2CCN(C(=O)Cn2c(-c4ccccc4)noc2=O)C3CCC1 (configuration not stated) | n | n | n | n | 3.2 | n
CSc1c[n+]2c(n1C)CCC2 | n | n | n | n | n | n
Cc1cc2n(n1)C(c1ccc3c(c1)OCO3)Nc1ccccc1-2 (configuration not stated) | n | n | n | n | 2.3 | n
CCOC(=O)c1nn(-c2ccc(OC)cc2)c(=O)c2c(NC(=O)c3ccco3)scc12 | n | n | n | n | n | n
CC1=CCC(C(C)(C)NC(=O)c2ccccc2)C/C1=N\O (configuration not stated) | n | n | n | n | n | n
O=C(O)c1cccc(N2CCCC2)c1 | n | n | n | x | 5 | n
Cn1c2c(c(=O)n(C)c1=O)C(c1cccc(Br)c1)C1C(=O)c3ccccc3C1=N2 (configuration not stated) | n | n | n | n | n | n
COc1cc(-c2nnc(-c3ccco3)o2)ccc1OCc1ccccc1 | n | n | n | x | 3.6 | n
CCOC(=O)c1c(CN2CCN(CCO)CC2)n(C)c2cc(Br)c(OC)cc12 | n | n | n | n | n | n
CN1CCN(C(=O)Nc2cccc3ccccc23)CC1 | n | n | n | x | 2.1 | n
Cc1ccc(NC(=O)c2cc(N3CCOCC3)nc3ccccc23)cc1 | n | n | n | n | n | n
COc1ccc(C2Nc3ccccc3C(=O)N2Cc2ccco2)cc1COc1ccc(NC(C)=O)cc1 (configuration not stated) | n | n | n | x | 3.8 | n
Cc1cc(=O)oc2cc3c(cc12)OCCO3 | n | n | n | x | 3.6 | n
c1cncc(C2Nc3ccccc3-c3nc4ccccc4n32)c1 (configuration not stated) | n | n | n | n | n | n
S=P(c1ccc(N2CCOCC2)cc1N1CCOCC1)(N1CCOCC1)N1CCOCC1 | n | n | n | n | n | n
Cc1ccc(C2NC(=O)c3ccccc3N2)s1 (configuration not stated) | n | n | n | x | 2.1 | n
COc1c(F)c(F)c(C(=O)Nc2ccc(NC(=O)c3ccco3)cc2)c(F)c1F | n | n | n | n | n | n
Cc1cc(N2CCOCC2)nc2cc(O)ccc12 | n | n | n | x | 2.2 | n
COc1ccc(-n2c(SCC(N)=O)nc3sc4c(c3c2=O)CCN(C)C4)cc1 | n | n | n | n | n | n
Cc1cc(C)n2cc(CSCc3ccco3)nc2n1 | n | n | n | n | n | n
COC(=O)/C=c1\sc2ncnn2c1=O | n | n | n | n | n | n
N#Cc1nc(COc2ccccc2)oc1N1CCN(Cc2ccccc2)CC1 | n | n | n | n | n | n
CC(C)CNC(=O)c1cc(-c2ccco2)on1 | n | n | n | n | n | n

Compound activity: PubChem, SRMLSC
